# A selection: hits, their analogues and other compounds. The true share with any hit is near 6.8%.
# T cruzi growth-1: T. cruzi proliferation inhibition | T. cruzi beta-gal in NIH3T3, GalScreen luminescence, 90 h | inhibition, % at 8.34 µM | 77,000 compounds, 5.9% hits | AID 624255;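 active = mean inhibition above about 93%, with at least 55% of replicates each passing it, limit read from the data, passing the limit was not always enough; inconclusive = only one of those two conditions holds; inactive = neither condition holds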
# Pf Dd2 inh: P. falciparum Dd2 growth inhibition; SYBR Green, 72 h; active compounds read low; activity change, % at 10 µM; 94,000 compounds, 2.3% hits; AID 1159554; in the data active = activity change below about -80%; inconclusive = no clear call, values can overlap the other calls
# C diff growth: inhibitors of Clostridium difficile growth | growth activity, negative = inhibition, % at 16 µg/mL (by protocol) | 86,000 compounds, 0.25% hits | Clostridium difficile clinical isolate growth, OD600, 24 h; active compounds read low | AID 1259249;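 active = mean growth activity at or below -80% and every replicate also at or below -80%; inconclusive = mean at or below -80% but some replicate above -80%; inactive = mean growth activity above -80%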;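 note: 0% = DMSO wells and -100% = levofloxacin 16 µg/mL wells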
# T cruzi growth-2: inhibitors of T. cruzi proliferation; shares compounds with T cruzi growth-1; T. cruzi beta-gal in NIH3T3, GalScreen luminescence, 90 h; inhibition, % at 8.35 µM; 5,600 compounds, 72% hits; AID 651739;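 active = mean replicate inhibition above about 95% and at least 55% of replicates individually reaching it, limit read from the data; inconclusive = only one of the two criteria is met; inactive = neither criterion is met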
# T cruzi growth-3: blocks T. cruzi growth in NIH3T3 host cells; 5,600 compounds, 21% hits; T. cruzi beta-gal in NIH3T3, GalScreen luminescence, 90 h; inhibition, % at 2.09 µM; AID 651740; shares compounds with T cruzi growth-1;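 active = mean inhibition above about 95%, with at least 55% of replicates also reaching it, limit read from the data; inconclusive = meets just one of the two conditions; inactive = meets neither condition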;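 note: plate controls were neutral control median for no effect and positive control median for full effect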
# 3T3 cytotox: kills mouse NIH/3T3 fibroblasts. shares compounds with T cruzi growth-1. NIH/3T3 viability, CellTiter-Glo ATP luminescence, 90 h. cytotoxicity (signal decrease), % at 8.35 µM. 5,600 compounds, 14% hits;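 active = mean signal decrease across replicates above about 35% based on untreated-well scatter, with enough replicates individually passing, limit read from the data; inconclusive = no rule stated though some were filed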;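 note: 0% = median of neutral control wells and 100% = median of positive control wells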
# 3T3 cytotox 2: NIH/3T3 (mouse) viability loss. AID 651744. shares compounds with T cruzi growth-1. NIH/3T3 viability, CellTiter-Glo ATP luminescence, 90 h. 5,600 compounds, 56% hits. inhibition, % at 24.9 µM;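 active = mean loss of cell viability signal at or above a set limit, and enough replicates individually reaching it; inconclusive = meets only the mean limit or only the replicate share; inactive = meets neither condition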;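 note: 0% = median of neutral control wells and 100% = median of positive control wells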
# The depositor's hits bear a star; ? = inconclusive; . = not tested or not shown.
SMILES,T cruzi growth-1,Pf Dd2 inh,C diff growth,T cruzi growth-2,T cruzi growth-3,3T3 cytotox,3T3 cytotox 2
Cc1ccc(-c2ccc3c(c2)O[C@@H](CN(C)S(C)(=O)=O)[C@H](C)CN([C@@H](C)CO)S3(=O)=O)cc1,91,-69,-9,.,.,.,.
COc1ccccc1NC(=O)N1CCCCN2[C@@H](CO)[C@H](c3ccc(-c4ccccc4)cc3)[C@@H]2C1,102*,2,51,100*,74,45*,103*
COc1ccccc1C#Cc1ccc([C@H]2[C@@H](C#N)N(C(=O)C3CC3)[C@@H]2CO)cc1,97*,-42,-1,101*,107*,30,50*
C[C@H](CO)N1C[C@H](C)[C@@H](CN(C)S(C)(=O)=O)Oc2c(NC(=O)NC3CCCCC3)cccc2C1=O,.,-3,-1,.,.,.,.
C[C@H](CO)N1C[C@H](C)[C@@H](CN(C)C(=O)Nc2ccc3c(c2)OCO3)Oc2cc(C#Cc3ccncc3)ccc2S1(=O)=O,82,-56,2,.,.,.,.
COc1ccc(CN(C)C[C@@H]2OCCCC[C@H](C)Oc3ccc(NC(=O)NC(C)C)cc3C(=O)N([C@H](C)CO)C[C@@H]2C)cc1,48,-23,1,.,.,.,.
C[C@H]1CN([C@@H](C)CO)C(=O)c2cccc(NC(=O)c3ccc(-c4nccs4)cc3)c2O[C@@H]1CN(C)S(=O)(=O)c1cccs1,16,11,-5,.,.,.,.
O=C(C[C@@H]1CC[C@@H](NC(=O)Nc2cc(F)ccc2F)[C@H](CO)O1)Nc1ccc(-c2ccccc2)cc1,-121,-11,.,.,.,.,.
C[C@@H]1CN([C@@H](C)CO)S(=O)(=O)c2ccc(C3=CCCCC3)cc2O[C@@H]1CN(C)S(=O)(=O)c1ccc(F)cc1,120*,-34,3,98*,84,24,75*
C[C@H]1CN([C@@H](C)CO)C(=O)c2cc(NC(=O)Nc3ccccc3)ccc2O[C@@H]1CN(C)S(=O)(=O)c1ccc(Cl)cc1,40,-58,-4,.,.,.,.
C[C@H]1CN([C@@H](C)CO)C(=O)c2cccc(NC(=O)c3cnccn3)c2O[C@@H]1CN(C)Cc1ccc(C(=O)Nc2ccccc2N)cc1,102*,-94*,-6,111*,63,31,?
C[C@H]1CN([C@@H](C)CO)S(=O)(=O)c2ccc(C#CC(C)(C)O)cc2O[C@@H]1CN(C)Cc1ccccc1,49,-19,-13,.,.,.,.
CN1C[C@@H](O)COC[C@H]2O[C@@H](CC(=O)N3CCN(c4ccccc4)CC3)CC[C@@H]21,21,-20,-3,.,.,.,.
O=S(=O)(N[C@H]1CC[C@H](CCn2cc(-c3ccccn3)nn2)O[C@@H]1CO)c1cccc(F)c1,10,-5,-3,.,.,.,.
CC(C)CC#Cc1ccc2c(c1)O[C@H](CN(C)Cc1ccc3c(c1)OCO3)[C@@H](C)CN([C@H](C)CO)S2(=O)=O,.,-74,12,.,.,.,.
C[C@@H]1CN([C@@H](C)CO)C(=O)c2cccc(NS(=O)(=O)c3ccccc3)c2O[C@H]1CN(C)Cc1ccncc1,-18,31,-4,.,.,.,.
C[C@@H]1CCCCO[C@H](CN(C)C(=O)c2ccccc2)[C@H](C)CN([C@@H](C)CO)C(=O)c2cc(NC(=O)Nc3cccc4ccccc34)ccc2O1,96,-29,5,.,.,.,.
CO[C@@H]1CN(C)C(=O)c2cc(NC(=O)C3CCCC3)ccc2OC[C@@H](C)N(C)C[C@H]1C,-14,.,.,.,.,.,.
Cc1ccc(S(=O)(=O)Nc2ccc3c(c2)C(=O)N([C@H](C)CO)C[C@@H](C)[C@H](CN(C)Cc2ccccc2)OCCCC[C@@H](C)O3)cc1,93*,-76,-4,109*,66,3,86*
COc1ccc(NC(=O)Nc2ccc3c(c2)C(=O)N([C@@H](C)CO)C[C@H](C)[C@H](CN(C)C(=O)Cc2ccccc2)OCCCC[C@@H](C)O3)cc1,21,-75,10,.,.,.,.
C[C@H]1CN([C@@H](C)CO)C(=O)Cc2cc(N(C)C)ccc2O[C@@H]1CN(C)Cc1ccc(C(=O)Nc2ccccc2N)cc1,74,-51,0,.,.,.,.
COc1ccccc1C#Cc1ccc([C@H]2[C@H]3CN(CCC(F)(F)F)CCCCN3[C@H]2CO)cc1,43,-36,15,.,.,.,.
CC(=O)N1CCCCN2[C@H](CO)[C@H](c3ccc(-c4ccncc4)cc3)[C@H]2C1,30,38,-8,.,.,.,.
C[C@@H]1CN([C@H](C)CO)C(=O)c2cccc(NS(=O)(=O)c3cccs3)c2O[C@H]1CN(C)Cc1ccc(C(=O)Nc2ccccc2N)cc1,.,-70,2,.,.,.,.
